Measured values published in PubChem BioAssay AID868 (SRMLSC, 2007).
About 3,500 (1.8%) of roughly 190,000 compounds were called active.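 How the source made its calls: active means inhibition above a set limit, 3 SD over mean compound inhibition (cut at about 8.4% in these data); inactive means the rest.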 For the sample, actives were picked, then their nearest neighbours and some compounds at random.

Test: RAM signaling blockers in budding yeast – dse1pr::URA3 reporter, 5-FOA selection, primary screen (AID 868);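 further: 0% = DMSO-only wells with no growth and 100% = 10 µM 1-NA-PP1 full growth; inhibition rescues growth on 5-FOA so higher OD means more RAM inhibition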
Details: S. cerevisiae dse1pr::URA3 reporter, 5-FOA growth OD615, 2 d; at 50 µM; hits give high values; analog-sensitive cbk1-as2 kinase mutant strain

Which inhibition does the source give for `C=CCOc1c(CNn2cn[nH]c2=S)cccc1OC` here?
Its inhibition is 0.75% (inactive).

Which inhibition does the source give for `COc1ccc([N+](=O)[O-])cc1NC(=O)CCc1ccccc1` here?
Its inhibition is 0.95% (inactive).

Which inhibition does the source give for `CN1CCC(=NNC(=O)CN(c2cccc(Cl)c2)S(C)(=O)=O)CC1` here?
Its inhibition is -0.4% (inactive).

For `N#Cc1c(-c2ccc(F)cc2)nc(-c2ccccc2)[nH]c1=O`, which inhibition is on record?
The inhibition was 1.19% (inactive).

Which inhibition does the source give for `Cc1ccc(S(=O)(=O)c2c(N)n(C)c3nc4ccccc4nc23)cc1` here?
Its inhibition is 12.3% (active).

Which inhibition does the source give for `O=C(CN1C(=O)NC2(CCCCCC2)C1=O)NC1CC1` here?
Its inhibition is -0.87% (inactive).

For `COc1ccc(-c2nn(-c3ccccc3)cc2/C=C\C(=O)Nc2ccc(C(=O)O)cc2)cc1`, which inhibition is on record?
The inhibition was 9.89% (active).

For `COc1ccccc1-n1c(=S)[nH]c2c(sc(=S)n2-c2ccc(C)cc2C)c1=O`, which inhibition is on record?
The inhibition was 9.12% (active).

For `Cc1ccc(NC2=C(Cl)C(=O)OC2OC(=O)c2ccccc2C)cc1` (configuration not stated), which inhibition is on record?
Its inhibition is 12.9% (active).

With `CC1CCCCC1NC(=O)COC(=O)Cc1ccc(Br)cc1` (configuration not stated) as the molecule, how does the inhibition read?
Its inhibition is 1.96% (inactive).

With `COc1cccc(C(=O)Nc2cc3c(cc2Br)OCCCO3)c1` as the molecule, how does the inhibition read?
The inhibition was 1.75% (inactive).

With `COc1ccc(C2CC(c3cccs3)=NN2C(=O)COC(=O)c2cc3ccccc3cc2O)cc1OC` (configuration not stated) as the molecule, how does the inhibition read?
The inhibition was 4.23% (inactive).

Which inhibition does the source give for `CCN1CCN(C(=O)CN(C)S(=O)(=O)c2ccc3ccccc3c2)CC1` here?
Its inhibition is 1.12% (inactive).

Which inhibition does the source give for `O=C(Nc1cc(S(=O)(=O)N2CCOCC2)ccc1Cl)c1cc(=O)c2ccccc2o1` here?
The inhibition was 1.91% (inactive).

For `COc1ccc(CC(=O)Nc2c3c(nn2-c2cccc(Cl)c2)CS(=O)C3)cc1` (configuration not stated), which inhibition is on record?
The inhibition was 2.33% (inactive).

For `O=C(OCc1nnc(-c2ccccc2)o1)c1ccc2c(c1)C(=O)N(CCc1ccccc1)C2=O`, which inhibition is on record?
The inhibition was 4.12% (inactive).

For `CCN(CC)S(=O)(=O)c1ccc2[nH]cc(C(=O)NCCc3ccccc3)c(=O)c2c1`, which inhibition is on record?
Its inhibition is 6.86% (inactive).

With `CCCCN(C(=O)c1ccc(OC(F)(F)F)cc1)c1c(N)n(CCC)c(=O)[nH]c1=O` as the molecule, how does the inhibition read?
Its inhibition is 1.93% (inactive).

With `CC(C)(C)C(=O)N(Cc1ccccc1)c1ccccn1` as the molecule, how does the inhibition read?
Its inhibition is -0.12% (inactive).

With `CCc1ccccc1NC(=S)N(CCN1CCCCCC1)Cc1ccco1` as the molecule, how does the inhibition read?
Its inhibition is -0.63% (inactive).

With `O=[N+]([O-])c1cc(S(=O)(=O)Nc2cccc(Cl)c2)ccc1N=Nc1c(O)[nH]c2ccccc12` as the molecule, how does the inhibition read?
The inhibition was 7.97% (inactive).

Which inhibition does the source give for `CN(C)/C=C/C(=O)c1cnc2sccn2c1=O` here?
The inhibition was 3.34% (inactive).

For `CCOC(=O)c1cnc(-n2nc(C)cc2C)nc1NNc1cc(C)nc(-c2ccccc2)n1`, which inhibition is on record?
Its inhibition is 9.84% (active).

For `CCOC(=O)N1CCN(C(=O)c2cc3c(-c4ccc(Cl)cc4)nn(C)c3s2)CC1`, which inhibition is on record?
Its inhibition is -0.35% (inactive).

With `O=c1[nH]n2c(-c3ccccc3)nc(O)c2c2ccccc12` as the molecule, how does the inhibition read?
Its inhibition is 2.15% (inactive).

With `C=CCn1c(SCn2nnc3ccccc3c2=O)nnc1-c1ccc(Cl)cc1` as the molecule, how does the inhibition read?
Its inhibition is 1.52% (inactive).

For `Cc1ccccc1CSCCNC(=O)c1ccc(Cl)c(S(=O)(=O)N2CCOCC2)c1`, which inhibition is on record?
The inhibition was 7.41% (inactive).
